# Bioassay records: PubChem, National Center for Advancing Translational Sciences (NCATS)
# Tau FP inhib – tau fibrillization inhibition (FP); K18 P301L tau heparin fibrillization, Alexa594 FP, 6 h; P10636; hit rate 0.39% among 280,000; Potency, µM (series often up to 57.7 µM), usual class: inhibitors; note: nearly all actives have a fitted effect of over 55% in size
# Target sequence (P10636 561-689 P618L limits assumed): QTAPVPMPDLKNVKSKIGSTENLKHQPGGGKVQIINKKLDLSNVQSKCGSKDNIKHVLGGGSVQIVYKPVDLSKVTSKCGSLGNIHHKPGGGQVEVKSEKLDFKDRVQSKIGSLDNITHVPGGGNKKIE
#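 K18 P301L tau (15 uM unlabeled/0.24 uM Alexa 594-labeled, final) + compound + heparin 20 uM final; 100 mM NaOAc pH 7; 6 hr 37 C; ThT 30 uM final added, 1 hr RT; FP ex 555/em 632 nm.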
# Tau ThT inhib – tau fibrillization inhibition (ThT binding); P10636; recombinant tau K18 P301L, heparin-induced fibrillization, ThT fluorescence; Potency, µM (series often up to 57.4 µM), hits mostly inhibitors; hit rate 2.1% among 270,000; AID 1460; note: nearly all actives have a fitted effect of over 55% in size
#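 K18 P301L tau (15 uM + 0.24 uM Alexa 594-tagged), heparin 20 uM, NaOAc pH 7, 6 h 37 C; ThT 30 uM, 1 h RT, ex 450/em 510 nm.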
# TR SRC2 fluor cs – Texas Red fluorescence interference in TRb-SRC2 counter-screen | TRb/SRC2 Texas Red total fluorescence interference | Potency, µM (series often up to 106 µM) | hit rate 0.29% among 280,000; active = well fitted curve in either direction with a large enough effect; inconclusive = small, poorly fitted or top-dose-only effect
#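 Human TRb ligand-binding domain at 0.6 uM with 20 nM Texas Red SRC2 peptide in Tris buffer containing 1 uM T3 and 5% DMSO, incubated with compound 5 h at ambient temperature. Total fluorescence (555/632 nm) calculated as parallel + 2 × perpendicular.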
# RGS12 GoLoco inh – RGS12 GoLoco-Gai1 interaction inhibition | P63096 | Gai1:RGS12 GoLoco peptide FP, rhodamine, 10 min | Potency, µM (titrated, usually from 61.6 µM), hits mostly inhibitors | hit rate 0.44% among 230,000 | AID 880; active = well fitted inhibition curve with a large enough effect, not every such curve was filed as active; inactive = no such curve, though single readings can be large or run the other way; note: nearly all actives have a fitted effect of over 30% in size
# Target sequence (P63096 whole entry, looked up): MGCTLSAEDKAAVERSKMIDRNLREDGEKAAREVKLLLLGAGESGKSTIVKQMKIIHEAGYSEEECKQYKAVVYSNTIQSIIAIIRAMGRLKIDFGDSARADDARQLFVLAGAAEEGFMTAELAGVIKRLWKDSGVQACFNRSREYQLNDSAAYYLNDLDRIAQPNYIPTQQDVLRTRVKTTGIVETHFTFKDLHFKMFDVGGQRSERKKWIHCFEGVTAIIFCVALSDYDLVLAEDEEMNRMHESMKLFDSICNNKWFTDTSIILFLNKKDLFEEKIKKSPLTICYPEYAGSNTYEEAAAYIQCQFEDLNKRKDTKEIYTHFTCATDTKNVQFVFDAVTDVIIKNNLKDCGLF
# Tau fluor counter – counter-screen for tau fibril formation inhibitors | tau K18 P301L Alexa594 fluorescence, heparin fibrillization | Potency, µM (series often up to 57.7 µM) | hit rate 0.93% among 280,000; note: nearly all actives have a fitted effect of over 55% in size
#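 Human tau K18 P301L (15 uM unlabeled, 0.24 uM Alexa 594-labeled) in 100 mM sodium acetate pH 7 with 20 uM heparin, 6 hr at 37 C. ThT 30 uM added, 1 hr ambient; Alexa 594 FP and total fluorescence read at 555/632 nm.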
# TRb-SRC2 inh – inhibitors of human thyroid hormone receptor beta-SRC2 interaction; P10828; TRbeta-SRC2 peptide binding, fluorescence polarization; receptor liganded with 1 µM T3; Potency, µM (top dose mostly 106 µM), usual class: inhibitors; hit rate 0.065% among 280,000; AID 1469; note: nearly all actives have a fitted effect of over 50% in size
#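 Assay buffer: 20 mM Tris-HCl, 100 mM NaCl, 10% glycerol, 1 mM EDTA, 0.01% NP-40, 1 mM DTT, 1 uM T3, 5% DMSO; TRb LBD 0.6 uM, Texas Red SRC2 20 nM; FP after 5 hr.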
# Hits are given with their value; n = inactive; u = inconclusive; x = no result shown; ! = repeats disagree; [ ] = dose if it differs, or a comment. Rows were chosen to be rich in hits. Some 3.2% of all compounds tested hit in one or more screens of this group. Unless noted, calls come from the whole dose curve; as a rule, active = well fitted curve in the direction sought with a large enough effect; inconclusive = small, poorly fitted or top-dose-only effect, or another doubt; inactive = no such curve, though single readings can be large; an effect the other way counts as inactive or inconclusive.
SMILES,Tau FP inhib,Tau ThT inhib,TR SRC2 fluor cs,RGS12 GoLoco inh,Tau fluor counter,TRb-SRC2 inh
O=C1N/C(=N\N=C\c2ccco2)SC1Cc1ccccc1[N+](=O)[O-] (stereo unspecified),u,7.1µM,n,n,u,n
COc1cc(/C=C2\SC(N3CCc4ccccc4C3)=NC2=O)cc(OC)c1OC,n,u,u,n,n,n
O=C(Nc1ccc(Br)cc1)c1cc(Br)c(Br)s1,x,x,n,x,x,n
CCN(CCO)c1nc(SC)nc2c1sc1nc(-c3ccco3)c3c(c12)CCC3,u,25µM,n,n,u,n
Nc1nc(=O)c2[nH]cnc2n1O,x,x,x,n[14.2 µM],x,x
c1ccc(Nc2nc(-c3ccccn3)cs2)cc1,n,u,n,n,u,n
O=C(N/N=C1\C/C(=N\NC(=O)c2ccncc2)c2ccccc21)c1ccncc1,u,10µM,n,n,u,n
CC[n+]1ccc(/C=C/c2ccc(N(C)C)cc2)c2ccccc21,u,1.4µM,32µM[fluorescent],n,0.71µM[fluorescent],u
COc1cccc2cc(-c3ccnc(=S)[nH]3)oc12,u,28µM,n,n,n,n
CCCN1CCC(=O)N(C(CSc2ccc(C)cc2)CC(C)C)CC1 (stereo unspecified),x,x,n,x,x,n
O=C(NCC1CCN(c2ccc(S(=O)(=O)N3CCOCC3)cc2)CC1)c1ccc(Cl)cc1,n,n,n,n,n,n
CCOc1ccc(/C=C2\SC(=S)NC2=O)cc1OC,n,u,n,n,n,n
CC(=O)OC(C)C,x,x,n,n,x,n
CCN(CC)Cc1c(O)c(Cl)cc2c(C)cc(=O)oc12,n,n,n,16µM,n,n
COc1c(Cl)cc(C(=O)Nc2cccc(-c3nc4ccccc4[nH]3)c2)cc1Cl,22µM,u,n,x,u,n
N#C/C(=N\Nc1ccc(S(=O)(=O)N2CCc3ccccc32)cc1)C(N)=S,n,14µM,n,n,u,n
O=C(Nc1nnc(S(=O)(=O)N2CCCC2)s1)c1ccccc1Cl,n,3.5µM,n,x,u,n
COc1cccc(-n2c(SCc3cc(=O)oc4cc(O)c(O)cc34)nc3ccccc3c2=O)c1,u,25µM,n,n,14µM[quencher],n
Cc1ccc(CNc2ncnc3c2nc2n3CCCC2)cc1,n,n,n,x,n,n
c1cc(CN2CCCNCCNCCCNCC2)ccc1CN1CCCNCCNCCCNCC1,x,x,n,x,x,n
O=C(/C=C/c1ccc(OCc2ccccc2)c(OCc2ccccc2)c1)c1cccnc1,n,n,1122µM[quencher],n,n,n
COc1ccc(Cl)cc1Nc1nc(-c2sc(NC(=O)C(C)(C)C)nc2C)cs1,u,u,n,n,u,n
Cc1ccccc1C1CC(=O)Oc2cc(O)ccc21 (stereo unspecified),u,n,100µM[fluorescent],n,n,u
Oc1ccc(Nc2nc3ccccc3nc2Nc2ccc(O)cc2)cc1,u,16µM,n,2.5µM,7.1µM[quencher],n
O=C(CNS(=O)(=O)c1cccs1)N1CCN(c2cccc(C(F)(F)F)c2)CC1,n,n,n,x,n,n
SMILES,Tau FP inhib,Tau ThT inhib,TR SRC2 fluor cs,RGS12 GoLoco inh,Tau fluor counter,TRb-SRC2 inh
Cc1cc(NS(=O)(=O)c2ccc(Nc3nc(-c4sc(NC(=O)c5ccccc5)nc4C)cs3)cc2)no1,n,20µM,n,n,16µM[quencher],n
CCc1ccc(N2CSC3=C(C#N)C(c4cccs4)CC(=O)N3C2)cc1 (stereo unspecified),u,13µM,n,n,n,n
Cc1ccc(C(=O)NCCSc2c[nH]c3ccccc23)cc1C,n,u,n,x,16µM[quencher],n
O=[N+]([O-])c1cc(S(=O)(=O)N2CCCC2)ccc1NN=C1CCCCC1,n,n,n,n,n,n
COC(=O)COc1ccc(C2C(C(=O)OC)=C(C)NC3=C2C(=O)c2ccccc23)cc1OC (stereo unspecified),n,14µM,n,x,14µM[quencher],n
Cc1ccc(NC(=O)Cc2coc3ccc(C(C)C)cc23)cc1Cl,u,n,0.16µM[quencher],x,u,n
CCCc1cc(=O)[nH]c(SCC(=O)Nc2ccc([N+](=O)[O-])cc2C#N)n1,n,14µM,n,n,u,n
C/C=C/C(=O)[C@@H](C)[C@@H](/C=C/C[Si](C)(C)C)c1ccccc1,x,x,n,x,x,n
Nc1cc2nsnc2cc1Br,u,8.9µM,n,n,u,u
COc1ccc2c(c1)O[C@@H](c1ccc3c(c1)OCO3)[C@H](OC(=O)N[C@H]1CCCc3ccccc31)C2=O,n,n,n,n,n,n
CCCCCCCCCCCCCCCCCC#N,x,x,n,x,x,n
COc1ccccc1Nc1c2c(nc3ccc(NC(=O)c4ccc(OC)c(OC)c4)cc13)CCCC2,n,25µM,n,x,u,n
CN1CCc2c(cc(O)c(O)c2Cl)C(c2cccc(Cl)c2)C1 (stereo unspecified),n,u,n,n,n,n
